Sampled rows, rich in hits. Any-hit rate of the full collection: about 1.2%.
Avidin bead fluor – green autofluorescence of compounds with avidin beads – biophysical, 488/530 nm, flow cytometry, artefact control, profiling panel. compound fluorescence 488/530 nm; stronger effect = higher value. fluorescence (KMESF) at 10 µM. actives 0.38% (n = 220,000); in the data active = fluorescence above about 47
GSH bead fluor – compound fluorescence on glutathione beads, profiling panel, artefact control, biophysical, 488/530 nm, flow cytometry; GSH beads flow cytometry, compound fluorescence 488/530 nm; stronger effect = higher value; fluorescence (KMESF) at 10 µM; actives 0.25% (n = 190,000); AID 1776, 2009; in the data active = fluorescence above about 89;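 note: glutathione beads carrying GST-tagged Bcl family fusion proteins plus one bare bead set; values are compound well signal with DMSO vehicle wells as background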
RGS4-Gao reg – modulators of RGS4 binding to Galphao, primary screen, biochemical, multiplexed bead flow cytometry. Guanine nucleotide-binding protein G(o) subunit alpha (Homo sapiens), P09471. actives lie on both sides. binding response (% of control), % at 10 µM. actives 0.33% (n = 220,000). AID 1415, 2008; in the data active = binding response below about 49% or above about 150%; inactive = in between;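 note: fluorescent Galphao activated with aluminum fluoride binding bead-coupled RGS4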
Target sequence (P09471 whole entry, looked up): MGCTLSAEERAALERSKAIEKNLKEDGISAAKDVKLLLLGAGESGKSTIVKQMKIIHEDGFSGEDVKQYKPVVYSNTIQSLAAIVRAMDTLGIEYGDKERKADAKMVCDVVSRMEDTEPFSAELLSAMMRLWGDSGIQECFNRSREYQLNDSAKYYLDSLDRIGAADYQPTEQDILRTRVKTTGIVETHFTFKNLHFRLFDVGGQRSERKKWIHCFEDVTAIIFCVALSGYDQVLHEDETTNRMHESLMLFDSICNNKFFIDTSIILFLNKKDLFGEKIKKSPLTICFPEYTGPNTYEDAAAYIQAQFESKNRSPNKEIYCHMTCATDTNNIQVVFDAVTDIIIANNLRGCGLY
RGS7-Gao reg – RGS7-Galphao binding modulators, primary screen, biochemical, multiplexed bead flow cytometry | actives 0.35% (n = 220,000) | actives lie on both sides | Guanine nucleotide-binding protein G(o) subunit alpha (Homo sapiens), P09471 | binding response (% of control), % at 10 µM; in the data active = binding response below about 49% or above about 150%; inconclusive = no clear call, values can overlap the other calls; inactive = in between;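 note: fluorescent Galphao held in activated GDP-AlF4 state binding bead-coupled RGS7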
RGS8-Gao reg – RGS8-Galphao binding modulators, primary screen, biochemical, multiplexed bead flow cytometry; Guanine nucleotide-binding protein G(o) subunit alpha (Homo sapiens), P09471; actives lie on both sides; response (percent of control binding), % at 10 µM; actives 0.34% (n = 220,000); AID 1423, 2008; in the data active = response below about 60% or above about 140%; inactive = in between;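 note: Galphao activated as the GDP aluminium fluoride complex binding bead-coupled RGS8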
RGS16-Gao HTS – modulators of RGS16 binding to Galphao, primary screen, biochemical, human proteins, multiplexed bead flow cytometry. Regulator of G-protein signaling 16 (Homo sapiens) + Guanine nucleotide-binding protein …. bead-based flow cytometry RGS16-Galphao binding, fluorescence; actives lie on both sides. binding response (% of control), % at 10 µM. actives 0.38% (n = 220,000);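 note: Galphao activated by GDP with aluminum fluoride before binding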
Target sequence (O15492 whole entry, looked up): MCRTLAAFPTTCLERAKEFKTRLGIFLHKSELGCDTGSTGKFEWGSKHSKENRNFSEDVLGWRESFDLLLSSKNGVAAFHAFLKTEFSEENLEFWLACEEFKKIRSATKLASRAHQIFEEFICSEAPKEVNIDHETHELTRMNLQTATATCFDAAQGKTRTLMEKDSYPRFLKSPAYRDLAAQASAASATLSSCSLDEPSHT
Target sequence (P09471 whole entry, looked up): as the sequence (P09471 whole entry, looked up) above
RGS-Gao – modulators of RGS–Galpha-o binding, primary screen, biochemical, multiplexed beads, flow cytometry, RGS4/7/8/16/19. shares compounds with RGS16-Gao HTS. multiplexed bead flow cytometry. RGS4–Galpha-o binding response, % at 10 µM. actives 99% (n = 1,600). AID 1504, 2009;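 note: fluorescently labeled Galpha-o bound to GDP with aluminium fluoride binding biotinylated RGS beads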
Biotin-avidin – disruption of biotin probe capture by avidin, counter-screen for RGS protein interaction modulators, biochemical, flow cytometry, bead-based; 1,700 tested, under 10 active; shares compounds with RGS16-Gao HTS; streptavidin beads, fluorescein-biotin binding; inhibition, % at 10 µM;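 active = inhibition above 50%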;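 note: median green fluorescence of gated singlet beads compared with DMSO control wells; 0% = DMSO wells and 100% = complete loss of bead fluorescence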
RGS8-Gao confirm – RGS8-Galphao binding modulators, confirmation, biochemical, multiplexed bead flow cytometry, single concentration; shares compounds with RGS16-Gao HTS; bead-based flow cytometry RGS8-Galphao binding, fluorescence; actives lie on both sides; binding response (% of control), % at 10 µM; actives 3% (n = 1,700); AID 1836, 2009; in the data active = binding response below about 72% or above about 130%; inactive = in between;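 note: Galphao activated as GDP AlF4 complex before binding bead RGS8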
RGS7-Gao single – RGS7-Galphao binding modulators, confirmation, biochemical, multiplexed bead flow cytometry, single concentration | bead-based flow cytometry RGS7-Galphao binding; actives lie on both sides | actives 7.8% (n = 1,700) | response (percent of control binding), % at 10 µM | AID 1837, 2009 | shares compounds with RGS16-Gao HTS; in the data active = response below about 75% or above about 130%; inactive = in between;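 note: fluorescent Galphao activated with GDP and aluminum fluoride binding bead-coupled RGS7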
RGS16-Gao single – modulators of RGS16-Galphao protein binding, confirmation, biochemical, single concentration, multiplexed bead flow cytometry. shares compounds with RGS16-Gao HTS. bead-based flow cytometry; actives lie on both sides. response (% of control binding), % at 10 µM. actives 4% (n = 1,700). AID 1838, 2009; in the data active = response below about 74% or above about 130%; inactive = in between;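 note: Galphao activated as the GDP aluminium fluoride complex binding bead-coupled RGS16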
RGS4-Gao confirm – modulators of RGS4-Galphao protein binding, confirmation, biochemical, single concentration, multiplexed bead flow cytometry; shares compounds with RGS16-Gao HTS; actives lie on both sides; binding response (% of control), % at 10 µM; actives 4% (n = 1,700); AID 1840, 2009; in the data active = binding response below about 74% or above about 130%; inactive = in between
RGS19-Gao single – regulators of RGS19-Galphao binding, confirmation, biochemical, single point, multiplexed bead flow cytometry; shares compounds with RGS16-Gao HTS; bead-based flow cytometry RGS19-Galphao binding; actives lie on both sides; response (percent of control binding), % at 10 µM; actives 5% (n = 1,700); AID 1841, 2009; in the data active = response below about 50% or above about 160%; inactive = in between;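 note: 100% = no compound control and 0% = blank background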
Numbers without * were called inactive; i = inactive; ? = inconclusive; . = no result shown; [ ] = another dose, or the depositor's remark. Unless noted, the rule behind the calls is not given here.

SMILES	Avidin bead fluor	GSH bead fluor	RGS4-Gao reg	RGS7-Gao reg	RGS8-Gao reg	RGS16-Gao HTS	Biotin-avidin	RGS8-Gao confirm	RGS7-Gao single	RGS16-Gao single	RGS4-Gao confirm	RGS19-Gao single	others
Cc1nnc(SCc2nnc(-c3ccccc3Br)o2)s1	6	10	103	100	100	102	.	.	.	.	.	.
CCSc1nnc(NC(=O)C(C)(C(F)(F)F)C(F)(F)F)s1	4	47	112	109	119	288*[activator]	0	101	94	97	96	65	RGS-Gao=112*
CCOC(=O)Cc1csc(NC(=O)c2csc3c2CCCC3)n1	3	25	29*	19*	14*	4	-2	93	91	89	92	88
Cc1ccc(OC(=O)c2cc(C)nn2C(C)(C)C)cc1	6	.	103	?	100	100	.	.	.	.	.	.
CNC(=S)Nc1ccc(N2CCN(c3ccc(C(F)(F)F)cn3)CC2)nc1	6	.	100	?	99	98	.	.	.	.	.	.
CCc1ccc(Nc2ncc3c(n2)CC(C)(C)CC3=O)cc1	6	.	101	?	100	102	.	.	.	.	.	.
CCSc1nnc(COc2ccccc2)n1CC	7	.	105	?	103	101	.	.	.	.	.	.
CCc1nnc(NC(=O)c2cccc(S(=O)(=O)N3CCc4ccccc43)c2)s1	0	22	28*	23*	19*	3.0*	-2	100	91	100	98	95
OCc1nc2ccccc2n1CCCOc1ccc(Br)cc1	-4	40	-3.9*	1.2*	7.0*	-3.6*	2	101	104	102	104	105
CCN(CC)Cc1c(-c2ccccc2)[nH]c2ccc(C)cc2c1=O	2	36	110	104	142*[activator]	409	-3	107	100	107	102	91	RGS-Gao=110*
Cc1cc(S(=O)(=O)Nc2cc(C)c(O)c(C)c2)c(C)s1	.	30	.	.	.	.	2	99	94	96	100	73
O=C1CCCc2ccccc2N1Cc1ccc(F)cc1	40	14	111	170*[activator]	103	104	0	102	104	107	104	95	RGS-Gao=111*
Cc1ccc(S(=O)(=O)/N=C(/Nc2ccc3[nH]c(=O)[nH]c3c2)c2ccc(F)cc2)cc1	37	14	104	152*[activator]	99	100	-1	107	102	117	105	116	RGS-Gao=104*
NC(=NC1CCCCC1)c1ccc(Cl)cc1	42	14	117	195*[activator]	90	101	2	103	97	102	101	118	RGS-Gao=117*
O=C(Cn1c(C(F)(F)F)nc2ccccc21)Nc1ccccc1N1CCOCC1	8	35	48*	45*	54*	42	0	99	102	100	103	103
Cc1cc(NC(=O)CSc2nc(-c3ccccc3)cs2)no1	.	40	.	.	.	.	-1	98	100	97	99	118
CC(=O)c1sc(Nc2nc3cc4c(cc3s2)OCO4)nc1C	11	9	98	95	95	95	.	.	.	.	.	.
COCCn1c(C)cc(/C=C2/SC(=O)N(C(C)C(=O)OC)C2=O)c1C (stereo not given)	129*	.	222*[activator]	?	107	225*[activator]	1	100	96	97	97	91
COC(=O)c1c(-c2ccc(C(C)(C)C)cc2)csc1NC(=O)C1C2CCC(O2)C1C(=O)O (stereo not given)	3	10	94	125	75	5.6*	3	84	135*[activator]	73*	96	76	RGS-Gao=94*
NC(=O)CSc1nnc(-c2ccc(S(=O)(=O)N3CCCCC3)cc2)n1-c1ccccc1	11	17	125	111	114	335*[activator]	1	106	98	106	105	105	RGS-Gao=125*
NC(=O)NC(=O)COC(=O)c1ccccc1OCc1ccc(F)cc1	1	.	40*	?	55*	40	-8	114	117	112	114	113
CC(C)(C)NC(=O)COC(=O)c1ccc(Cl)nc1	.	21	.	.	.	.	1	96	64*	77	79	45*
O=C(Nc1ccc(Cl)c(C(F)(F)F)c1)C(=O)N1CCCCC1	5	10	97	95	85	46	.	.	.	.	.	.
O=C(Cn1cnc2ccccc2c1=O)N1CCc2ccccc2C1	21	11	93	93	97	99	.	.	.	.	.	.
CCOC(=O)C(NCCCO)c1ccccc1 (stereo not given)	.	43	.	.	.	.	2	109	89	109	97	55
CC1(CC(=O)N/N=C/c2ccc(-c3cccc(C(F)(F)F)c3)o2)OCCO1	254*	10	169*[activator]	262*[activator]	115	204*[activator]	0	99	99	100	102	109
